Tb PYK inh – inhibitors of Trypanosoma brucei pyruvate kinase; AID 624173; TbPYK enzyme, Kinase-Glo Plus ATP luminescence, 45 min; Potency, µM (series often up to 76.8 µM), actives largely listed as inhibitors; Q57TT1; 410,000 compounds, 0.12% hits; note: nearly all actives have a fitted effect of over 50% in size
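Quantitative HTS: titrated library compounds versus trypanosomal pyruvate kinase in TEA buffer (pH 7.2) containing KCl, MgCl2, BSA and Tween-20. Reactions were initiated with ADP, 130 uM final. Kinase-Glo Plus luminescence was read after 45 min at RT.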
Sm TGR block – blocks Schistosoma mansoni thioredoxin glutathione reductase | 360,000 compounds, 3% hits | Potency, µM (series often up to 114 µM), usual class: inhibitors | Q962Y6 | purified TGR, DTNB reduction, TNB absorbance 405 nm; note: nearly all actives have a fitted effect of over 60% in size
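First, TGR (20 nM dispensed) and NADPH were mixed with compound. Second, a 15 min room-temperature incubation followed. Third, further NADPH and then DTNB were added to start the reaction. Finally, TNB absorbance was monitored kinetically.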
Shiga inhibitor – Shiga toxin inhibition | Vero cells, Shiga toxin protein synthesis inhibition reporter | inhibition, % at 38.7 µM | 290,000 compounds, 9.2% hits | AID 2315; in the data active = inhibition mostly above about 28%, no sharp cut-off; inactive = mostly below about 43%
Cycloheximide cs – counter-screen hit for Shiga toxin inhibitors, cycloheximide | cell reporter, cycloheximide protein synthesis inhibition counterscreen | max response, % | 300,000 compounds, 12% hits; in the data active = max response mostly above about 13%, no sharp cut-off; inactive = mostly below about 14%; note: read at 38.3 µM for the half of the compounds with a filed dose
LmPK inhibitor – LmPK (Leishmania mexicana) enzyme inhibition | Q27686 | purified LmPK, Kinase-Glo ATP luminescence, 1 h | Potency, µM (top dose mostly 57.5 µM), usual class: inhibitors | 290,000 compounds, 0.37% hits
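qHTS format; LmPK 0.1 nM; substrates PEP 0.5 mM and ADP 0.1 mM. One-hour room-temperature incubation, then coupled luciferase luminescence; 0.5 nM enzyme wells mark activation.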
Giardia FBPA inh – inhibitors of Giardia lamblia fructose-1,6-bisphosphate aldolase | 290,000 compounds, 0.71% hits | A8B2U2 | purified Giardia FBPA | Potency, µM (series often up to 59.6 µM), actives largely listed as inhibitors; note: nearly all actives have a fitted effect of over 55% in size
Target sequence (A8B2U2 whole entry, looked up): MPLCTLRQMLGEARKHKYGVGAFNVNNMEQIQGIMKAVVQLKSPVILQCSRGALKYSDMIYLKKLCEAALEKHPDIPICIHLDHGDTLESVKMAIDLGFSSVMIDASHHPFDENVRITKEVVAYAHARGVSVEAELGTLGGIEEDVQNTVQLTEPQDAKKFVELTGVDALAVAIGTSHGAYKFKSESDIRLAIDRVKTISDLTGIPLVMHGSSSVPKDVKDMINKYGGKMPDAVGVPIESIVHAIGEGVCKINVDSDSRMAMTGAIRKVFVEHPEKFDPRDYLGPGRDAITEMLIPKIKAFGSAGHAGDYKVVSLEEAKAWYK
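40 nM FBPA preincubated 10 min at RT with compound (up to 57.5 uM final), then substrate plus GAPDH/TPI/NAD/arsenate coupling and diaphorase/resazurin added. Fluorescence read after 20 min at RT, 525/598 nm.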
Large screens that a line does not name were inactive. Only a selection was taken, and hits are over-represented in it overall. Unless noted, calls come from the whole dose curve; as a rule, active = well fitted curve in the direction sought with a large enough effect; inconclusive = small, poorly fitted or top-dose-only effect, or another doubt; inactive = no such curve, though single readings can be large; an effect the other way counts as inactive or inconclusive.

Oc1csc(Cc2nc(-c3ccc4ccccc4c3)cs2)n1	Shiga inhibitor 59, Cycloheximide cs 38
C/C(=N\NC(=O)c1ccc([N+](=O)[O-])cc1Cl)c1ccccc1	Shiga inhibitor 56, Cycloheximide cs 32
O=C(CSc1nnnn1C1CCCC1)Nc1ccc2c(c1)OCO2	none
C[Si](C)(C)C#Cc1ccccc1NC(=S)Nc1ccccc1	none (no result: Tb PYK inh, Sm TGR block, Shiga inhibitor, Cycloheximide cs, LmPK inhibitor)
CCOC(=O)c1c(-c2ccccc2)nc2c(C)cccn12	none
CCCCNC(=O)CCC(=O)Nc1ccc2nc(N3CCOCC3)cc(C)c2c1	none
Cc1cc(NC(=O)c2cccc(F)c2)no1	Sm TGR block inconclusive, Cycloheximide cs 26
Clc1ccc(OCCCCSc2ncccn2)cc1	none
S=C(N=Nc1ccccc1)NNc1ccccc1	Shiga inhibitor 121.7, Cycloheximide cs 53.8
Fc1ccc(C2Nc3cccc4cccc(c34)N2)cc1	Sm TGR block 18µM
COC(=O)c1ccc(NC(=O)COc2ccc3c(c2)OCO3)cc1	Cycloheximide cs 20.2
COc1ccc2[nH]cc(C(=O)CN3CCC(C)CC3)c2c1	Shiga inhibitor 76, Cycloheximide cs 35
CCOC(=O)CCc1cc(F)c(S(=O)(=O)N2CCN(S(=O)(=O)c3ccc4c(c3)OCCO4)CC2)cc1F	none (no result: Tb PYK inh, Sm TGR block, LmPK inhibitor, Giardia FBPA inh)
CN(C)c1ccc(/C=N\NC(=O)c2csnn2)cc1	Shiga inhibitor 32, Cycloheximide cs 18
S=C(NCc1ccco1)Nc1ccc(Oc2ccccc2)cc1	Cycloheximide cs 34
C/C(=N\NC(=O)c1ccncc1)c1cccc(NC(=O)c2ccc(Cl)s2)c1	Shiga inhibitor 77, Cycloheximide cs 31 (no result: Giardia FBPA inh)
COc1ccccc1C(=O)N/N=C(\C)CC(=O)Nc1ccccn1	Shiga inhibitor 68, Cycloheximide cs 26
Cc1cc(C)c(S(=O)(=O)ON2C(=O)c3ccccc3C2=O)cc1C	Tb PYK inh inconclusive, Sm TGR block 0.89µM
CCN(CC(=O)Nc1c(F)cccc1F)C(=O)c1cccc(S(=O)(=O)N(C)c2ccccc2)c1	none (no result: Shiga inhibitor, Cycloheximide cs, LmPK inhibitor, Giardia FBPA inh)
COc1ccc(Cl)cc1NC(=O)CSc1nnc(C2CC2)n1C	none
N/C(=N\OC(=O)COc1ccc(Cl)cc1)c1ccc(Cl)cc1	none
CC(C)C(OC(=O)c1cc2c(s1)CCCCC2)C(=O)NC(N)=O (stereo unspecified)	none
COc1ccc(C/C(N)=N/OC(=O)c2cccs2)cc1	none
O=C(OCc1ccc(C(=O)c2ccccc2)cc1)c1cccc(-c2nnc(-c3ccccc3)o2)c1	Shiga inhibitor 64, Cycloheximide cs 22
CCSc1c([N+](=O)[O-])c(=O)n(-c2ccccc2)c2ccccc12	none (no result: Sm TGR block, Shiga inhibitor, Cycloheximide cs, LmPK inhibitor, Giardia FBPA inh)
C=CCC(C)(O)C(=O)OCC (stereo unspecified)	none (no result: Tb PYK inh, Sm TGR block, Shiga inhibitor, Cycloheximide cs, LmPK inhibitor)
COc1ccc(C(=O)c2sc3nc(-c4ccccc4)ccc3c2N)cc1	none
COC(=O)CC1Oc2ccc(F)cc2-n2cc(-c3ccc(C)cc3)nc21 (stereo unspecified)	none (no result: Shiga inhibitor, Cycloheximide cs, LmPK inhibitor, Giardia FBPA inh)
Nc1nc(-c2cccc(Br)c2)cs1	Shiga inhibitor 82, Cycloheximide cs 46
CCOc1ccc(NC(=O)CN(C)C(=O)c2ccc(=O)[nH]c2)cc1OCC	none (no result: Giardia FBPA inh)
COc1ccc(C(=O)NC(C)CCc2ccccc2)c(O)c1 (stereo unspecified)	Shiga inhibitor 68, Cycloheximide cs 30
CC(=O)C1(C)C(=O)N(c2ccc(F)cc2)C(=O)N1c1ccc(F)cc1 (stereo unspecified)	none (no result: Sm TGR block, Shiga inhibitor, Cycloheximide cs, LmPK inhibitor, Giardia FBPA inh)
CCN(CC(=O)Nc1ccccc1C(F)(F)F)C(=O)c1ccc(-n2nc(C)c(CCC(=O)OC)c2C)cc1	none (no result: Sm TGR block, Shiga inhibitor, Cycloheximide cs, LmPK inhibitor, Giardia FBPA inh)
O=C(NCc1ccc2c(c1)OCO2)c1cccc([N+](=O)[O-])c1	none
COc1ccc(-c2nc3cc(NC(=O)Cc4ccc(OC)c(OC)c4)ccc3o2)cc1	Shiga inhibitor 34, Cycloheximide cs 25
COC(=O)COc1ccc(S(=O)(=O)NCc2ccco2)cc1Cl	none
COc1cc(OC)cc(-c2cc3ccc(OC)cc3cn2)c1	Tb PYK inh inconclusive (no result: Shiga inhibitor, Cycloheximide cs, LmPK inhibitor, Giardia FBPA inh)
CCc1nnc(NS(=O)(=O)c2ccc(NC(=O)Nc3ccc(OC)cc3)cc2)s1	none
CC1=NN(C(N)=S)C(=O)C1N=Nc1ccc(C)c(Br)c1 (stereo unspecified)	Shiga inhibitor 59, Cycloheximide cs 36
Cc1ccc(NC(=O)c2ccc3c(c2)NC(=O)c2ccccc2S3)c(Cl)c1	none (no result: Shiga inhibitor, Cycloheximide cs, LmPK inhibitor, Giardia FBPA inh)
CCOC(=O)c1sc(=NC(=O)c2ccco2)n(C)c1C	Shiga inhibitor 73, Cycloheximide cs 60

Assay outcomes (PubChem)
